Compound activity as filed in PubChem.
Hits are enriched below; roughly 21% of the tested compounds scored in any of these assays.
D3 ag: D3 dopamine receptor (human) agonism; P35462; D3R DiscoveRx beta-arrestin cells, luminescence, 90 min; max activation, %; 410,000 compounds, 0.58% hits; in the data active means max activation above about 30%; further: 0% is about no effect
Target sequence (P35462 whole entry, looked up): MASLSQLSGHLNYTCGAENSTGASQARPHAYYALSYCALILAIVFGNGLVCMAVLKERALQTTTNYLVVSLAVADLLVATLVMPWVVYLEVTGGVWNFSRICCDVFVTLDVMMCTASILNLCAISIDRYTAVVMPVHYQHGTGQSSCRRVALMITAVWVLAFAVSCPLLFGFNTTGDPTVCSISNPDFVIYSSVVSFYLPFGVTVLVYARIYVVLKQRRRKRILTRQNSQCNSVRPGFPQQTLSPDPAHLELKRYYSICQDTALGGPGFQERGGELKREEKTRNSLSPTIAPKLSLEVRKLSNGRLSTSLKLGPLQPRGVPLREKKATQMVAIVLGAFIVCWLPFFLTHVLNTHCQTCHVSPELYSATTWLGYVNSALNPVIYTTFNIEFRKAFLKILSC
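Agonist mode: compounds and dopamine controls were applied to plated cells for 90 min at 37 degrees C after an overnight attachment at 1500 cells/well. Luminescent read-out followed 30 - 60 minutes at room temperature with DiscoveRx detection reagent.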
IL1B secr inh: blocks inflammasome-driven IL-1 beta release | THP-1 LPS/ATP IL-1B secretion, AlphaLISA, 16 h; stronger effect = lower value | activity change, % at 57.5 µM | 360,000 compounds, 4.7% hits; in the data active means activity change below about -50%; inconclusive means mostly about -30% to -49%; further: on the % scale 0 is the no-effect control and ±100 the full control effect
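Secreted IL-1B measured by AlphaLISA bead assay after 16 h compound exposure of THP-1 cells; compounds (final up to 57.5 uM) added 1 h before LPS (250 ng/mL) and ATP (1.25 mM) stimulation; lower signal means less secretion.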
ClpP mod: qHTS Assay for Activators of ClpP; Potency, µM (series often up to 57.5 µM), for the others: at the top dose activity change, negative = active; purified B. subtilis ClpP, FRET peptide cleavage, 20 min; 340,000 compounds, 1.9% hits; ATP-dependent Clp protease proteolytic subunit (Bacillus subtilis (strain 168)), P80244; active means well fitted falling curve with a large enough effect; inconclusive means small, poorly fitted or top-dose-only effect; inactive means no such curve, though single readings can be large or run the other way; further: potency means the concentration at half of the fitted maximal effect; the source files actives as falling curves though it sought activators and does not explain the sign; nearly all actives have a fitted effect of over 65% in size
Target sequence (P80244 whole entry, looked up): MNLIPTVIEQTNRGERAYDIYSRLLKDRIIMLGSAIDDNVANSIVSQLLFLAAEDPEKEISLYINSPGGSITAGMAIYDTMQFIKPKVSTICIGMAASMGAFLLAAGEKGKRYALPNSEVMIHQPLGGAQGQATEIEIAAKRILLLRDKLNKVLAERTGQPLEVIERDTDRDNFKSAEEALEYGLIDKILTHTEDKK
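ClpP 10 microg/mL final, pH 8 Tris/KCl buffer with BSA, glycerol, Tween-20; compound pinned in; FRET-FV substrate; RT 20 min; Ex320/Em430; ΔFRET vs ADEP 5.8 microM, DMSO, no enzyme.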
DT40 TDP1 CPT: growth inhibition of DT40 Tdp1-/-;hTDP1 cells with camptothecin (screen for TDP1 inhibitors). 420,000 compounds, 12% hits. Potency, µM (highest dose often 46.2 µM), inactives show at the highest dose activity change, negative = growth inhibition, hits mostly inhibitors. chicken DT40 Tdp1-/-;hTDP1 cells + 20 nM CPT, ATP luminescence, 48 h. AID 686979; further: potency means the concentration at half of the fitted maximal effect; on the % scale 0 is the no-effect control and ±100 the full control effect; nearly all actives have a fitted effect of over 55% in size
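Chicken DT40 Tdp1-/- cells stably complemented with human TDP1 were seeded at 400 cells/well in medium containing 20 nM camptothecin, exposed to pin-transferred compounds, and grown at 37 °C for at least 48 hr. Viability was read as ATP luminescence.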
DT40 TDP1 no CPT: qHTS for Inhibitors of human tyrosyl-DNA phosphodiesterase 1 (TDP1): qHTS in cells in absence of CPT | 420,000 compounds, 15% hits | AID 686978, 2013 | DT40 Tdp1-/- hTDP1 cells, no CPT, ATP luminescence, 48 h | Potency, µM (highest dose often 46.2 µM), for inactives: at the top dose activity change, negative = growth inhibition, usual class: inhibitors; further: potency means the concentration at half of the fitted maximal effect; on the % scale 0 is the no-effect control and ±100 the full control effect; nearly all actives have a fitted effect of over 55% in size
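Growth kinetics read by CellTiter-Glo luminescence after ≥48 hr at 37 °C. Cells: DT40 Tdp1-/- stably carrying human TDP1, 400 per well, compound exposure in the absence of CPT (DMSO vehicle).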
D3 antag: D3 dopamine receptor (human) antagonism. AID 652054. D3R cells, DiscoveRx beta-arrestin luminescence, antagonist mode; stronger effect = lower value. 360,000 compounds, 2.5% hits. max response, negative = inhibition, %. P35462; in the data active means max response below about -50%; inconclusive means no clear call, values can overlap the other calls; further: on the % scale 0 is the no-effect control and ±100 the full control effect
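Cells plated overnight at 1500 cells/well, then exposed to library compounds with dopamine controls for 90 minutes at 37 degrees C. DiscoveRx reagent added for 30–60 minutes at room temperature; luminescence read, quantitative HTS format.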
Active calls of the source: *; u = inconclusive; x = no result given. Unless noted, the call rests on the fitted dose curve; in most records, active means well fitted inhibition curve with a large enough effect; inconclusive means small, poorly fitted or top-dose-only effect; inactive means flat fitted curve, though single readings scatter.

SMILES	D3 ag	IL1B secr inh	ClpP mod	DT40 TDP1 CPT	DT40 TDP1 no CPT	D3 antag
Cc1ccc(C(=O)N2CCN(Cc3ccccc3)CC2)cc1S(=O)(=O)N1CCOCC1	1	-16	0%	0%	-11%	-12
CCSc1oc(-c2ccccc2)nc1S(=O)(=O)c1ccccc1	12	-6	-9%	-29%	-15%	33
COCCNC(=O)c1c(N)n(CCC2=CCCCC2)c2nc3ccccc3nc12	5	-72*	-1%	u	26µM*	4
CCc1nc2c(OCCC3CCCCC3)cccn2c1N(C=O)Cc1ccc(OC)cc1	-12	-22	-6%	u	u	-77*
Cc1cccc(C(C)n2nnc3ccccc32)c1O (stereo not given)	-16	32	-1%	23µM*	u	0
COc1ccc(N2C(=O)CC(Sc3nnc(-c4ccccc4F)n3C)C2=O)cc1 (stereo not given)	-9	18	5%	4.1µM*	5.2µM*	u
CCOC(=O)c1c(C)[nH]c(C(=O)OCC(=O)c2ccccc2)c1C	13	-13	-3%	u	u	20
COc1ccc(Cn2c(CCC(=O)Nc3cccc(Cl)c3)nc3cccnc32)cc1	-5	x	-2%	-13%	-22%	x
CCN(CC)CCNC(=O)c1ccc(NC(=O)c2ccc(COc3ccccc3)cc2)cc1	2	-20	-1%	23µM*	-5%	-4
C/C(=N\NC(=O)c1ccc(N2CCCC2=O)cc1)c1ccc(O)cc1O	-9	32	-5%	4.6µM*	3.7µM*	-2
CCN(C(=O)Cn1c(=O)oc2ccccc21)c1cccc(C)c1	-1	-10	x	4%	u	-6
CC(C)c1nnc(NC(=O)CCC(=O)NCc2ccc(F)cc2)s1	-2	30	0%	u	u	5
Cc1ccc2c(CC(=O)Nc3ccc(S(=O)(=O)N4CCC(C)CC4)cc3)coc2c1	6	x	-3%	u	u	x
Cc1ccc(S(=O)(=O)N(C)C[C@H]2Oc3cc(C#CC4CCCC4)ccc3S(=O)(=O)N([C@H](C)CO)C[C@H]2C)cc1	5	-2	-3%	18µM*	18µM*	33
COc1ccccc1N1CCN(CCN2C(=O)CC(=C3c4ccccc4-c4ccccc43)C2=O)CC1	-7	29	1%	u	u	-76*
O=C(c1ccccc1C(=O)N1CCN(c2ccccc2)CC1)N1CCN(c2ccccc2)CC1	-1	-5	2%	u	u	-7
Cc1ccccc1N1CCN(CCN2C(=O)CC(=C3c4ccccc4-c4ccccc43)C2=O)CC1	-5	0	-1%	-29%	-28%	-65*
COc1cccc(NS(=O)(=O)c2ccc3[nH]cc(C(=O)NC4CCCCC4)c(=O)c3c2)c1	4	x	-15%	18µM*	18µM*	x
COCCn1c(C)nnc1SCC(=O)NNC(=O)c1ccc(Br)cc1	21	-11	x	-4%	5%	25
Cc1c(Cl)cccc1NC(=S)NCCc1ccc(C(F)(F)F)cc1	-4	-102*	x	u	16µM*	2
COc1ccc(-n2cccc2/C=C/[N+](=O)[O-])cc1	0	-103*	-5%	2.3µM*	3.3µM*	0
COc1ccccc1-n1ccn(CC(=O)Nc2ccc(C)cc2Cl)c(=O)c1=O	4	-1	0%	1%	10%	25
COc1cc(Cl)ccc1OC1(C)CCN(Cc2cccn2-c2nccs2)C1 (stereo not given)	-8	-19	0%	12µM*	21µM*	12
c1ccc2[nH]cnc2c1	21	-17	-2%	10%	-23%	-2
O=C(NCCc1ccccc1)c1c2c(nc3ccccc13)C(=O)N(C1CCCCC1)C2	-14	x	-16%	12µM*	18µM*	x
SMILES	D3 ag	IL1B secr inh	ClpP mod	DT40 TDP1 CPT	DT40 TDP1 no CPT	D3 antag
CN(C)c1ccc(C(CNC(=O)c2ccccc2)N2CCc3ccccc32)cc1 (stereo not given)	-8	x	-14%	7.3µM*	15µM*	x
CCOc1cc2c(cc1O)CCC1C2CCC2(C)C(O)CCC12 (stereo not given)	-2	10	-1%	0.26µM*	0.21µM*	-3
COc1ccc(Cl)cc1C(=O)NNC(=O)CNC(=O)c1ccc(C)s1	-4	0	x	0%	-13%	3
CC(C)(C)c1ccc(C(=O)NC(=S)NNC(=O)COc2ccccc2)cc1	5	78	-1%	13µM*	16µM*	-4
C=CCN=c1sc(C(=O)OC)cc(=O)n1CC=C	1	0	-1%	15µM*	-19%	-7
CC12CCC(C(S(=O)(=O)Nc3ccccc3)C1=O)C2(C)C (stereo not given)	11	11	x	-8%	-14%	19
O=C(c1n[nH]c2ccccc12)N1CCN(c2ccc(F)cc2)CC1	-13	-8	1%	-28%	-26%	-11
Cc1ccc(C(=O)NC2CCc3ccccc3C2=O)cc1 (stereo not given)	2	-6	-1%	u	-25%	-6
COCC(=O)N/N=C/c1ccc(Sc2nc3ccccc3s2)o1	1	1	u	-19%	u	0
N/C(=N\OC(=O)c1cccc2ccccc12)c1ccncc1	12	-30	-9%	-25%	-17%	27
COCCNC(=O)/C(C#N)=C1\N=C(NC(=O)c2cccs2)c2ccccc21	4	8	-1%	2%	7%	9
O=[N+]([O-])c1ccc(/C=C/c2ccc3ccccc3n2)cc1	-1	-8	x	u	u	-12
Cc1cc(C)cc(OCC(=O)Nc2cccc3cccnc23)c1	9	x	118%	x	x	x
CCOc1ccc(NC(=O)CSC2=Nc3ccccc3C3=NC(CCC(=O)NCc4ccccc4)C(=O)N23)cc1 (stereo not given)	-7	x	1%	u	16µM*	x
O=C(Nc1nc2ccccc2s1)c1cc(-c2ccccc2)nn1-c1ccccc1	-20	-14	28µM*	u	10µM*	13
COc1cc(OC)cc(C(=O)Nc2cc(C)nn2-c2ccccc2)c1	-14	-17	x	-29%	-20%	6
COC(=O)N1CCC2(CCCN(C(=O)Nc3ccc(OC)cc3)C2)CC1	x	x	x	3%	-5%	x
COc1ccc(CN2CCN(Cc3ccc(C(F)(F)F)cc3)CC2)cc1	-19	u	0%	u	23µM*	u
